From PubChem BioAssay AID743131 (Broad Institute, 2013)
Results with a measured potency or affinity are listed apart. Records with an inconclusive call do not appear. The source made the active and inactive calls.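 Rule for the calls: active = cell viability loss with a fitted half-maximal concentration at or below twice the top valid dose; inconclusive = flat curve losing 30 to 70% viability, or a poor fit; inactive = the rest.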

Assay: viability loss in HEK293T cells – cell-based, ATP luminescence, dry powder, set 3, cytotoxicity control, dose response (AID 743131)
Details: ATP luminescence CellTiter-Glo, 72 h; series mostly up to 26 µM

Structure (SMILES) | outcome
Cc1ccc(OCCn2c(=S)[nH]c3ccccc32)cc1 | inactive
CCOC(=O)c1c(-c2ccc(F)cc2)csc1NC(=O)CN1CCN(C)CC1 | inactive
Cc1ccc(OCCn2c(SCCO)nc3ccccc32)c(C(C)C)c1 | inactive
COC(=O)C1=C(C)N(Cc2ccc(Cl)cc2)C(=S)NC1c1ccc(Br)cc1 (stereo not given) | inactive
COC(=O)C1=C(C)N(Cc2ccc(Br)cc2)C(=S)NC1c1ccc(OC)cc1 (stereo not given) | inactive
Cc1ccc(OCCn2c(C)nc3ccccc32)cc1 | inactive
S=c1[nH]c2ccccc2n1CCOc1ccc(Cl)cc1 | inactive
Fc1ccccc1OCCn1c(=S)[nH]c2ccccc21 | inactive
COC(=O)C1=C(C)N(Cc2ccc(Br)cc2)C(=S)NC1c1ccc(F)cc1 (stereo not given) | inactive
Fc1cccc2c1[nH]c(=S)n2CCOc1ccccc1 | inactive
Cc1ccc2c(c1)[nH]c(=S)n2CCOc1ccccc1 | inactive
CCOC(=O)c1c(-c2ccc(C(C)(C)C)cc2)csc1NC(=O)CN1CCN(C)CC1 | inactive
S=c1[nH]c2ccccc2n1CCOc1ccccc1 | inactive
CCOc1ccc(OCCn2c(=S)[nH]c3ccccc32)cc1 | inactive
CCOC(=O)c1c(-c2ccc(OC)cc2)csc1NC(=O)CN(C)CC(=O)N(C)C | inactive
Cc1ccc(OCCn2cnc3ccccc32)cc1 | inactive
O=c1[nH]c2ccccc2n1CCOc1ccccc1 | inactive
COC(=O)C1=C(C)N(Cc2ccc(F)cc2)C(=S)NC1c1cccc(F)c1 (stereo not given) | inactive
CCOC(=O)c1c(-c2ccc(F)cc2)csc1NC(=O)CN1CCN(CC)CC1 | inactive
S=c1[nH]c2cccc(Cl)c2n1CCOc1ccccc1 | inactive
